Test [1] in a line: qHTS assay to identify small molecule agonists of the RXR signaling pathway - cell viability counter screen (AID 1159529). Note: nearly all actives have a fitted effect of over 50% in size. Note: potency is the fitted concentration of half-maximal effect. In short, it runs like this:
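Counter screen: CellTiter-Glo luminescence. Cells: RXR-alpha-UAS-bla HEK 293T. Medium: 2% charcoal-stripped FBS. Treatment: 16 h, 37 C. Reagent incubation: 30 min, RT.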
(Quantitative high-throughput screening tests each substance at several concentrations.)

The nature of test [2]: qHTS assay to identify small molecule antagonists of the retinoid acid receptor (RAR) signaling pathway - cell viability counter screen (AID 1159551). Note: nearly all actives have a fitted effect of over 35% in size. Note: potency is the fitted concentration of half-maximal effect. The method, boiled down:
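Following overnight attachment, C3RL4 reporter cells received DMSO-dissolved compounds and then retinol (1 uM final). Six hours later at 37 C, ATP content was measured by CellTiter-Glo luminescence.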

A short description of test [3]: qHTS assay to identify small molecule antagonists of the retinoic acid receptor (RAR) signaling pathway (AID 1159552; note: nearly all actives have a fitted effect of over 50% in size; note: potency is the fitted concentration of half-maximal effect). In short, it runs like this: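 Antagonism of retinol-induced RARE reporter activity was measured in C3RL4 cells. Exposure to compounds and 1 uM final retinol lasted 6 hr at 37 C, with luminescence as endpoint.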
A short description of test [4]: qHTS assay to identify small molecule antagonists of the estrogen related receptor (ERR) signaling pathway from Tox21 library - cell viability counter screen (AID 1224834). Note: nearly all actives have a fitted effect of over 30% in size. Note: potency is the fitted concentration of half-maximal effect. The method, boiled down:
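Viability readout (CellTiter-Fluor fluorescence, 30 min at 37 C) multiplexed with the ERR assay; cells treated 17.5 h at 37 C with compounds delivered in DMSO.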

Test [5] addresses Nuclear receptor subfamily 1 group I member 3 (Homo sapiens) (UniProt Q14994). As to the kind of experiment: qHTS assay to identify small molecule agonists of the constitutive androstane receptor (CAR) signaling pathway (AID 1224839).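 For activation: HepG2 cells stably carrying human CAR and a CYP2B6 luciferase reporter.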 Note: nearly all actives have a fitted effect of over 15% in size. Note: potency is the fitted concentration of half-maximal effect. In short, it runs like this: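 Readout: firefly luciferase luminescence via ONE-Glo. System: HepG2 double-stable for hCAR and CYP2B6-2.2kb. Conditions: 15-point compound titration, PK11195 at 0.75 uM final, 24 h incubation.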

Test [6] is described as follows: qHTS assay to identify small molecule antagonists of the estrogen related receptor signaling pathway with the pleiotropic PPARgamma coactivator (PGC) from Tox21 10K library - cell viability counter screen (AID 1224840; active = well fitted cell-killing curve with a large enough effect in the repeat runs, not every such curve was filed as active; note: nearly all actives have a fitted effect of over 40% in size; note: potency is the fitted concentration of half-maximal effect). In short, it runs like this:
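Compounds in DMSO, alongside positive and negative controls, were pinned onto PGC/ERR cells (2,000 per well). Exposure lasted 17.5 hours at 37 C, followed by a 30-minute CellTiter-Fluor incubation and fluorescence reading.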

The nature of test [7]: qHTS assay to identify small molecule antagonists of the estrogen related receptor signaling pathway with the pleiotropic PPARgamma coactivator (PGC) from Tox21 10K library (AID 1224841; call rule not given here; note: actives are mostly falling curves and most rising ones were filed inactive; nearly all actives have a fitted effect of over 50% in size; note: potency is the fitted concentration of half-maximal effect). In short, it runs like this: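 Compound exposure ran 18 hours at 37 C in PGC/ERR cells (2,000/well) that had first rested 6 hours in a 37 C/5% CO2 incubator. Luciferase activity was then detected with One-Glo after a 30-minute room-temperature step.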

A short description of test [8]: qHTS assay to identify small molecule agonists of the estrogen related receptor signaling pathway with the pleiotropic PPARgamma coactivator (PGC) from Tox21 10K library (AID 1224842). Note: nearly all actives have a fitted effect of over 15% in size. The method, boiled down: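 Luminescence from One-Glo (30 min, room temperature) measured after PGC/ERR cells had 18 h at 37 C with pinned compound (23 nL in DMSO). Cells had been seeded at 2,000 per well and pre-incubated 6 h.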

The target in test [9] is Thyrotropin receptor (Homo sapiens) (UniProt P16473). As to the kind of experiment: qHTS assay to identify small molecule agonists of the thyroid stimulating hormone receptor (TSHR) signaling pathway (AID 1224843; calls by dose curve; note: nearly all actives have a fitted effect of over 45% in size; note: potency is the fitted concentration of half-maximal effect). In short, it runs like this: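 Screening of the Tox21 10K collection used HEK293 cells engineered with TSHR at 800 cells per well. After a 30-min room-temperature compound exposure, HTRF cAMP reagents were added and fluorescence recorded 1 h later.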

Test [10] can be described thus: qHTS assay to identify small molecule agonists of the retinoic acid receptor (RAR) signaling pathway (AID 1159553). Note: potency is the fitted concentration of half-maximal effect. The note with it: C3RL4 RARE luciferase reporter, agonist, 6 h; activation: at 73.3 µM (top of the series) unless noted. In short, it runs like this:
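Cell line C3RL4, RARE luciferase reporter. Treatment: compounds in DMSO, 6 hr, 37 C, 5% CO2, after overnight plating. Detection: luminescence, 30 min RT after reagent.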

Test [11] can be described thus: qHTS assay to identify small molecule agonists of the constitutive androstane receptor (CAR) signaling pathway - cell viability counter screen (AID 1224836). Note: nearly all actives have a fitted effect of over 45% in size. Note: potency is the fitted concentration of half-maximal effect. The method, boiled down:
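Double-stable HepG2 hepatoma cells (hCAR plus CYP2B6-2.2kb) are treated for 23 h at 37 C with test compounds in 15-point concentration series. PK11195 at 0.75 uM final is co-added. Cell viability is quantified by CellTiter-Fluor.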

A short description of test [12]: qHTS assay to identify small molecule antagonists of the constitutive androstane receptor (CAR) signaling pathway - cell viability counter screen (AID 1224837). Note: nearly all actives have a fitted effect of over 45% in size. Note: potency is the fitted concentration of half-maximal effect. The method, boiled down:
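Fluorescence from CellTiter-Fluor served as the viability signal. Human hepatoma HepG2 cells stably bearing hCAR and CYP2B6-2.2kb received compound plus CITCO (50 nM final) for 23 hr.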

Test [13] addresses Nuclear receptor subfamily 1 group I member 3 (Homo sapiens) (UniProt Q14994). As to the kind of experiment: qHTS assay to identify small molecule antagonists of the constitutive androstane receptor (CAR) signaling pathway (AID 1224838).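 Note: HepG2 cells stably expressing hCAR with CYP2B6 luciferase reporter stimulated by CITCO; nearly all actives have a fitted effect of over 40% in size.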 Note: potency is the fitted concentration of half-maximal effect. In short, it runs like this:
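Quantitative HTS in double-stable HepG2-CYP2B6-hCAR cells. After 4 h plating, cells get compound (15 concentrations) and CITCO at 50 nM final, incubate 24 h at 37 C, then ONE-Glo luminescence is read.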

The target of test [14] is Luciferin 4-monooxygenase (Photinus pyralis) (UniProt P08659). As to the kind of experiment: qHTS assay to identify small molecule inhibitors of firefly luciferase (AID 1224835). Note: nearly all actives have a fitted effect of over 25% in size. The method, boiled down: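 Inhibition of purified Photinus luciferase is measured by luminescence. Substrate levels (D-luciferin, ATP) sit at their KM values. Each compound is tested in a concentration series.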

Values joined by “and” are separate entries in the source; they are usually repeats but may differ in a detail not shown here. Equal values may be shown once. Records with an inconclusive call do not appear. The source holds several records for some structures; these can differ, active in one and inactive in another. Active and inactive are the calls of the source. Unless noted, calls come from the whole dose curve; as a rule, active = well fitted curve in the direction sought with a large enough effect in the repeat runs; inconclusive = weak or mixed curves; inactive = no such curve, though single readings can be large; an effect the other way counts as inactive or inconclusive.

Sequence of Thyrotropin receptor (Homo sapiens) (P16473 whole entry, looked up): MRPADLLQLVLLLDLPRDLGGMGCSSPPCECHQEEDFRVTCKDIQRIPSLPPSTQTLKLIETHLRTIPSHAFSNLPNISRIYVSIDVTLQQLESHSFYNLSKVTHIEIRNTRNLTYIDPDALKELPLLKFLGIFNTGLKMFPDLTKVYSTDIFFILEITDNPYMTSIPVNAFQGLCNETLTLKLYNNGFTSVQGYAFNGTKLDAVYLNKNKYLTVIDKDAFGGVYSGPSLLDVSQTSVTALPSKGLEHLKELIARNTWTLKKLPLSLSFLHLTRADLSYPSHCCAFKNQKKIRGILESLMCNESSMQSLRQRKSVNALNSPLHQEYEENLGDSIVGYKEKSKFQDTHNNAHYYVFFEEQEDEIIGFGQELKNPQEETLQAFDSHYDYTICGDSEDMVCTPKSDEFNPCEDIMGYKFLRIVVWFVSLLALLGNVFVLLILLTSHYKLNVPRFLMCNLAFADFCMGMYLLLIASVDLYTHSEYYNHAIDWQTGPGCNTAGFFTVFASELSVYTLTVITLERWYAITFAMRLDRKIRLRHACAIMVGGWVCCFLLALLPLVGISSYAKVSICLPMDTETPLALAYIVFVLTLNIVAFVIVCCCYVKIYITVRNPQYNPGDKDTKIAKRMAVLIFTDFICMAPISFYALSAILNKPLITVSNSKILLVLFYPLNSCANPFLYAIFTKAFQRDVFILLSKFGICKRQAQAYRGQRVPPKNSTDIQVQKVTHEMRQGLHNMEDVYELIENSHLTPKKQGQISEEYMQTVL
Sequence of Luciferin 4-monooxygenase (Photinus pyralis) (P08659 whole entry, looked up): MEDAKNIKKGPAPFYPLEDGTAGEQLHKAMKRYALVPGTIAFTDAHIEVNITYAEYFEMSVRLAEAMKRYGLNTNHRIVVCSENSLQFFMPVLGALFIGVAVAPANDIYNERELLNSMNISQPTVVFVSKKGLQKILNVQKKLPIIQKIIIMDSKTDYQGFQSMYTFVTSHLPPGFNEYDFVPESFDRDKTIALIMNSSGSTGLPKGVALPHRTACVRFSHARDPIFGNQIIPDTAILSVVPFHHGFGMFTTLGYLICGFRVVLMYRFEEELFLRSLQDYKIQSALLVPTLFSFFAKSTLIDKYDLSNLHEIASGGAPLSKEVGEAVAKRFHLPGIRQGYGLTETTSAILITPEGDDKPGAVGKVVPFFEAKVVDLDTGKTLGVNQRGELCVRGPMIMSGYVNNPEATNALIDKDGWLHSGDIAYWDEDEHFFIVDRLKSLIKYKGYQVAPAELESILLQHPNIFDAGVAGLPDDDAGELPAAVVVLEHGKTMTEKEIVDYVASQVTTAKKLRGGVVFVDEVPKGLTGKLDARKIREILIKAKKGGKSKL
Sequence of Nuclear receptor subfamily 1 group I member 3 (Homo sapiens) (Q14994 whole entry, looked up): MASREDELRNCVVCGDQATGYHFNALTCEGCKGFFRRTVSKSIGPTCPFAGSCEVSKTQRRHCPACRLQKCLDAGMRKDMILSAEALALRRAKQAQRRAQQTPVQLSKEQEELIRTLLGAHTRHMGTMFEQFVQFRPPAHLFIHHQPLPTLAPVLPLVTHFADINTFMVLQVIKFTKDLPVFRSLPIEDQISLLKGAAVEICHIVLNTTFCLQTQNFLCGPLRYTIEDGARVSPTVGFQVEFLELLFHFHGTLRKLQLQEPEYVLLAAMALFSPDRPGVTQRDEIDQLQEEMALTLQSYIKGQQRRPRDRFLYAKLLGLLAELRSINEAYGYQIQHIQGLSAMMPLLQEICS

`CC(C)(c1ccccc1)c1ccc(O)c(C(C)(C)c2ccccc2)c1`: the Potency is 13.7 µM (active) and 15.5 µM (active) in [1]; 54 µM (active) and 61.1 µM (active) in [2]; 27.1 µM (active) and 27.3 µM (active) in test [3]; 54 µM (active) and 54.5 µM (active) in test [4]; 7.7 µM (active) in test [5]; 54 µM (active) and 54.5 µM (active) in [6]. Further, the Potency in [7] was 48.1 µM (active); in [9], 54.5 µM (active). Besides, in test [8], the Potency result is “inactive”.

In the case of `Nc1ccc2ccccc2c1`, the Potency result in test [1], in [2], in test [3], in test [4], in test [11] and in test [12] was “inactive” throughout. The Potency result in [13], in [6], in [7] and in test [8] was “inactive” in each case. In addition, the Potency was 33.2 µM (active) in test [10]; 52.6 µM (active) and 48.6 µM (active) in [5].

Turning to `Clc1ccccc1-c1nnc(-c2ccccc2Cl)nn1`, the Potency entry in [1], in [2], in test [3], in test [4], in test [11] and in [12] was “inactive” throughout. Moreover, the Potency result in test [13], in test [6] and in [9] was “inactive” in each case. Moreover, the Potency in test [10] was 6.8 µM (active); in test [5] it was 30.4 µM (active) and 9.66 µM (active).

`CCCCOC(=O)COC(=O)c1ccccc1C(=O)OCCCC`: the Potency entry in [1], in test [2], in test [3], in [10], in test [4] and in test [11] was “inactive” each time. The Potency result in test [12], in test [13], in test [5], in [6], in test [7] and in [8] was “inactive” in each case.

Consider `CCCCCCCC[N+](C)(CCCCCCCC)CCCCCCCC`, for which the Potency in [1] was 346 nM (active) and 15.5 µM (active) and 6.16 µM (active); in test [2], 27.3 µM (active) and 61.2 µM (active); in test [3], 4.85 µM (active) and 9.7 µM (active) and 13.7 µM (active); in test [4] it was 17.2 µM (active) and 1.72 µM (active) and 21.7 µM (active); in test [11], 17.2 µM (active) and 7.7 µM (active) and 48.6 µM (active); in test [12] it was 19.3 µM (active) and 13.7 µM (active) and 17.2 µM (active). The Potency in [13] was 17.2 µM (active) and 15.4 µM (active); in test [6], 9.67 µM (active) and 1.37 µM (active) and 13.7 µM (active). Besides, the Potency result in test [5] was “inactive”.

With `O=NN1CCOCC1`, the Potency entry in test [1], in test [2], in test [3], in test [10], in test [4] and in test [14] was “inactive” in each case. In addition, the Potency entry in [11], in test [12], in test [6] and in [9] was “inactive” throughout.

For the compound `CC1CC(=O)O1` (stereo not drawn), the Potency entry in test [1], in test [2], in [3], in [10], in [4] and in [11] was “inactive” each time. Also, the Potency result in test [12], in test [6] and in [9] was “inactive” in each case.

Take `O=P(OCCCl)(OCCCl)OCCCl`: the Potency result in test [1], in test [2], in [3], in [10], in test [4] and in test [11] was “inactive” each time. Moreover, the Potency result in test [12], in test [13], in test [5], in [6] and in [8] was “inactive” throughout. The Potency in test [7] is 4.81 µM (active) and inactive.

As to `C[N+](C)(C)C`, the Potency entry in test [1], in test [2], in [10], in [4], in test [14] and in test [11] was “inactive” in each case. In addition, the Potency result in test [12], in [13], in test [5], in test [6] and in test [9] was “inactive” each time.

Consider `CNC(=O)Oc1cccc2c1OC(C)(C)C2`, for which the Potency result in test [1], in test [2], in test [3], in test [10], in test [4] and in test [11] was “inactive” each time. In addition, the Potency result in test [12], in [13], in test [5], in test [6], in [7] and in [8] was “inactive” throughout. Moreover, the Potency result in test [9] was “inactive”.

Values taken from PubChem BioAssay (Tox21).
